Measurements taken from the supplement of paper PMC4380459.

Tested on: tubulin (bovine brain)
Experiment: tubulin polymerization end-point dOD, fold change relative to DMSO vehicle; higher = more polymerization (stabilization)
Settings: 50 µM; 60 min; 37 °C
Description: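 In-vitro tubulin polymerization assay (Cytoskeleton HTS kit) with 4 mg/ml bovine brain tubulin in G-PEM buffer and compound at 50 uM (0.5% DMSO). Turbidity was read at 340 nm every minute for 1 h at 37 C. The end-point change in OD (dOD) was converted to % fold change relative to the DMSO vehicle (0%), and runs were scaled using DMSO and Taxol controls. The paper calls >20% an effect, 20-40% weak and >40% strong; positive values mean stabilization, negative values destabilization. Scale: negative = destabilization.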

Row | Compound | tubulin polymerization end-point dOD [%]
1 | N#Cc1cc2cc3c(cc2nc1SCC(=O)Nc1ccccc1Cl)OCCO3 | 17.2
2 | O=C(Nc1ccc(N2CCc3sccc3C2)nc1)c1ccccc1Br | 14.9
3 | C/C(=N\Nc1cc(-c2ccccc2)nc(C)n1)c1ccc(C)cc1 | -7.02
4 | CCOc1ccc(S(=O)(=O)Nc2cc(Br)c3oc(C)c(C(C)=O)c3c2)cc1 | -25.4
5 | COc1ccc2cc(CN(Cc3ccco3)C(=O)Nc3ccccc3OC)c(=O)[nH]c2c1 | 43.9
6 | Cc1ccc2[nH]c(=O)c(CN(CC3COCCO3)C(=O)Nc3ccccc3Cl)cc2c1 (stereo not given) | 23.1
7 | COc1ccc(NC(=O)CSc2nc3cc4c(cc3cc2C#N)OCO4)c(OC)c1 | 23.6
8 | O=c1[nH]c(CSc2ccccc2)nc2sc3c(c12)CCC3 | -9.09
9 | COc1cccc(N2CCN(C(=O)c3cn(-c4ccccc4)nc3-c3cccnc3)CC2)c1 | -111
10 | CCc1ccccc1NC(=S)N(CCCO)Cc1cc2cc(C)cc(C)c2[nH]c1=O | -51.6
11 | CCc1ccc2nc(SCC(=O)Nc3cc(C)ccc3C)c(C#N)cc2c1 | -12.2
12 | COc1ccc(OCc2nnc(SCC(N)=O)n2-c2cc(C)ccc2C)cc1 | -39.4
13 | CCc1nnc(NC(=O)CSc2cc(C)c3cc(C)cc(C)c3n2)s1 | 19.7
14 | O=C(N/N=C/c1ccc2c3c(cccc13)CC2)C1COc2ccccc2O1 (stereo not given) | 28.5
15 | COc1ccc2nc(/C=C/c3cccnc3)sc2c1 | -29.9
16 | c1ccc(CCc2nc3c4ccccc4ncn3n2)cc1 | -31.9
17 | O=c1c(Cl)c(N2CC=C(c3ccccc3)CC2)cnn1-c1nc2ccccc2[nH]1 | -22.9
18 | CCc1ccccc1NC(=O)CSc1nc2cc3c(cc2cc1C#N)OCCO3 | -23.9
19 | CCOC(=O)Nc1nc2ccccc2[nH]1 | 0.459
20 | CC(=O)Nc1ccc(Nc2nc(-c3c(C)nc4ccccn34)cs2)cc1 | 30.8

Row | Compound | tubulin polymerization end-point dOD [%]
21 | O=C(Nc1ccc(Cl)cc1)N(Cc1cc2cc3c(cc2[nH]c1=O)OCCO3)CC1CCCO1 (stereo not given) | -20.7
22 | COc1ccc(/C(C)=N/Nc2cc[nH+]c3cc(Cl)ccc23)cc1OC | 3.81
23 | COc1ccc2cc(CN(Cc3ccccc3Cl)C(=O)Nc3ccccc3OC)c(=O)[nH]c2c1 | -4.53
24 | O=C(Nc1ccc(N2CCc3sccc3C2)nc1)c1ccccc1F | -40.4
25 | COc1cc(C(=O)Nc2ccc3c(c2)CCN3C(C)=O)cc2c1OCCO2 | -17
26 | COc1ccc(Br)cc1-c1nc(CN2C(=O)NC(C)(c3ccccc3)C2=O)cs1 (stereo not given) | 88.8
27 | CS(=O)(=O)N1CCCc2cc(C(=O)Cn3cnc4scc(-c5ccc(F)cc5)c4c3=O)ccc21 | -30.9
28 | CCc1noc(CSc2ncnc3scc(-c4ccc(C)cc4)c23)n1 | 30.2
29 | O=C(Nc1ncc(Cc2ccccc2)s1)c1sc2ccccc2c1Cl | -14.2
30 | Cc1ccc(C(=O)Nc2ncc(Cc3ccccc3Br)s2)cn1 | -35.9
31 | COc1ccc(Cc2cnc(NC(=O)c3sc4ccccc4c3Cl)s2)cc1 | 169
32 | CCc1cc2cc(OC)ccc2nc1SCC(=O)Nc1cc(C)ccc1OC | -2.45
33 | COc1cc(CNc2ccc(Br)cc2)cc(OC)c1OC | -37.3
34 | Cc1cccc(/C=N/N=C2\NC(=O)C(Cc3cccc(C)c3)S2)c1 (stereo not given) | 9.8
35 | Cc1cc2cc3c(cc2nc1SCC(=O)NC1CCCC1)OCCO3 | 10.3
36 | Cc1ccc(C)c(NC(=O)CSc2nc3ccc(C(C)C)cc3cc2C#N)c1 | -39.1
37 | Cc1cccc(Cc2cnc(NC(=O)c3sc4ccccc4c3Cl)s2)c1 | 81.7
38 | O=C(c1cncn1-c1ccccc1)N1CCN(c2cccc(Cl)c2)CC1 | -50
39 | CCOc1ccc(C2=[NH+]c3ccccc3C(c3cccnc3)=NN2)cc1 | 109
40 | Cc1cc(C(=O)Nc2nc3cc4c(cc3s2)OCCO4)c2c(C)nn(C)c2n1 | 28.4
